Screening data (PubChem BioAssay)
Sm TGR block: qHTS Assay for the Inhibitors of Schistosoma Mansoni Peroxiredoxins; Potency, µM (series often up to 114 µM), inactives show top-dose activity change, negative = inhibition, actives largely listed as inhibitors; 360,000 compounds, 3% hits; AID 485364, 2010; Schistosoma mansoni thioredoxin glutathione reductase (TGR), Q962Y6; purified TGR, DTNB reduction, TNB absorbance 405 nm; note: nearly all actives have a fitted effect of over 60% in size
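TGR 20 nM + NADPH 100 uM (dispensed conc.), cpd preinc 15 min RT; start with NADPH (500 uM addition) then DTNB (15 mM addition). Kinetic TNB absorbance, 405 nm filter. Four-parameter Hill fit across titration.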
LmPK inhibitor: qHTS Assay for Inhibitors of Leishmania Mexicana Pyruvate Kinase (LmPK); Q27686; AID 1721, 2009; Potency, µM (top dose mostly 57.5 µM), for the others: at the top dose activity change, negative = inhibition, hits mostly inhibitors; purified LmPK, Kinase-Glo ATP luminescence, 1 h; 290,000 compounds, 0.37% hits
Target sequence (Q27686 whole entry, looked up): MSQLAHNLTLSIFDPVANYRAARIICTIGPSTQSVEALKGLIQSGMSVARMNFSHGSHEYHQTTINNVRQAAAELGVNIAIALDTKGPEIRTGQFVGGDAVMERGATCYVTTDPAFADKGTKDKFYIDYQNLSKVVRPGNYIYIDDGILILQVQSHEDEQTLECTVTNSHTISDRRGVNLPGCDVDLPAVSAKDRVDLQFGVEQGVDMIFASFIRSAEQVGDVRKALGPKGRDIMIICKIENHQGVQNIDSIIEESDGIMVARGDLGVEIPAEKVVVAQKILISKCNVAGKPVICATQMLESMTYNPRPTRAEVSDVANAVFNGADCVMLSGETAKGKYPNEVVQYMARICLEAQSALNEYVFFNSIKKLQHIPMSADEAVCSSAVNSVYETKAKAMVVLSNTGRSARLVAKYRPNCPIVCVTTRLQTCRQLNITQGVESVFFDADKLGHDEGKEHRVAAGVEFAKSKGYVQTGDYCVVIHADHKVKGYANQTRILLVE
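In 50 mM imidazole pH 7.2 with 7 mM MgCl2, LmPK (0.1 nM) turned over PEP (0.5 mM) and ADP (0.1 mM) for 1 h at room temperature. Luciferase read-out of ATP.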
Tb PYK inh: qHTS of Trypanosoma Brucei Inhibitors; TbPYK enzyme, Kinase-Glo Plus ATP luminescence, 45 min; pyruvate kinase (Trypanosoma brucei), Q57TT1; Potency, µM (titrated, usually from 76.8 µM), for the others: top-dose activity, negative = inhibition, hits mostly inhibitors; 410,000 compounds, 0.12% hits; note: nearly all actives have a fitted effect of over 50% in size
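Activity of T. brucei pyruvate kinase was followed by Kinase-Glo Plus luminescence after the enzyme reacted 45 min at room temperature with 130 uM ADP (final) and substrate. Test compounds were added before ADP at multiple concentrations.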
AMA1 RON2 block: qHTS for Inhibitors of AMA1-RON; Towards Development of Antimalarial Drug Lead: Primary Screen; 360,000 compounds, 0.2% hits; AlphaScreen AMA1-biotinylated RON2 peptide binding; Potency, µM (titrated, usually from 58.2 µM), for inactives: at the top dose activity change, negative = inhibition, hits mostly inhibitors; Plasmodium falciparum AMA1 (3D7) - RON2 peptide interaction;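 note: 0% = vehicle wells and -100% = peptide control; nearly all actives have a fitted effect of over 45% in size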
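AMA1 (3D7) with his tag at 25 nM final met compounds first, then biotinylated RON2 peptide at 25 nM; detection used donor plus acceptor beads, 10 µg/mL apiece, read by AlphaScreen after 30 min at room temperature.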
RE007 growth inh: qHTS Assay for Inhibitors of the HIV-1 protein Vpr; S. pombe RE007 Vpr strain, BacTiter-Glo ATP luminescence, 24 h; Potency, µM (highest dose often 92.2 µM), for inactives: at the highest dose activity change, negative = less growth, most hits filed as inhibitors; 360,000 compounds, 0.21% hits; AID 651644, 2012; active = well fitted falling curve with a large enough effect; inconclusive = small, poorly fitted or top-dose-only effect; inactive = no such curve, though single readings can be large or run the other way; note: nearly all actives have a fitted effect of over 50% in size
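Fission yeast strain RE007, carrying one chromosomally integrated HIV-1 vpr copy, was seeded at OD 0.01 in PMG+AL medium with 23 nL pinned compound. After 24 h at 30 °C and 99% humidity, viability was read by BacTiter-Glo luminescence.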
Active calls of the source: *; ? = inconclusive; . = no result shown; [ ] = dose if it differs, or a comment. Most compounds without a hit are left out; they make up all but 3.2% or so of the library. Unless noted, calls come from the whole dose curve; as a rule, active = well fitted curve in the direction sought with a large enough effect; inconclusive = small, poorly fitted or top-dose-only effect, or another doubt; inactive = no such curve, though single readings can be large; an effect the other way counts as inactive or inconclusive. Unless noted, % is set by controls: 0 for no effect and ±100 for the full control effect; potency is the fitted concentration of half-maximal effect.

SMILES	Sm TGR block	LmPK inhibitor	Tb PYK inh	AMA1 RON2 block	RE007 growth inh
COc1ccccc1OCc1cc(C(=O)N(C)CCC2CCOCC2)no1	.	.	-9.6%	16.0%	7.8%
O=C(/C=C/C=C/c1ccccc1)c1ccco1	10µM*	-7.0%	-2.0%	-10.3%	.
COc1ccc(C2=NO[C@@H]3C(=O)N(c4ccc5c(c4)OCCO5)C(=O)[C@H]23)cc1OC	44.7µM*	-8.8%	2.2%	-8.7%	3.5%
COCCN1CCN(Cc2cn(C)nc2-c2cccc(Cl)c2)CC1	-3.6%	3.2%	4.5%	1.6%	4.6%
COc1ccc(-c2ccc(C#N)c(SCC(=O)NCc3ccco3)n2)cc1OC	31.6µM*	-0.3%	-3.3%	-0.3%	-20.6%
CN(C)CCCn1c(-c2ccccc2)nc(=S)c2c1CCCC2	44.7µM*	-4.1%	-2.9%	-3.0%	8.0%
CCc1c(C)c2ccc(O)c(CN3CCN(c4ccccc4)CC3)c2oc1=O	-3.6%	.	-2.9%	.	.
O=C1c2ccccc2C(=O)N1Cc1nc2ccccc2c(=O)n1CCCN1CCOCC1	35.5µM*	1.0%	8.8%	-2.1%	-1.9%
O=C(c1ccccc1)N1N=C(c2ccco2)CC1c1cccs1 (stereo not drawn)	35.5µM*	3.8%	-5.8%	-19.4%	-11.8%
NS(=O)(=O)c1ccc(NC(=O)C2Cc3ccccc3CN2C(=O)c2ccco2)cc1 (stereo not drawn)	44.7µM*	-0.8%	-12.0%	7.3%	-13.1%
N#CC(C#N)=Cc1ccccc1OCc1ccccc1	3.16µM*	0.0%	.	.	.
N#Cc1c(NC2CCCCC2)nc(-c2ccco2)c2c1CCCC2	35.5µM*	-2.2%	1.4%	-3.3%	-12.3%
CC(/C=C/c1ccco1)=N\NC(=O)COc1ccc(C)c(C)c1	7.08µM*	5.2%	-4.8%	-16.4%	-15.8%
C=C1C(=O)O[C@H]2[C@H]1[C@@H](O)CC(=C)[C@@H]1CC(=O)[C@@H](C)[C@H]21	22.4µM*	2.9%	-3.4%	-2.3%	3.4%
O=C(NCc1ccccc1)c1ccc(CS(=O)Cc2ccc(Cl)cc2)o1 (stereo not drawn)	?	-3.0%	0.4%	0.0%	-2.4%
Nc1nonc1C(=O)NCCN=Cc1cc(Cc2ccccc2)cc(Br)c1O	-1.6%	-6.2%	5.3%	7.4%	15.8µM*
O=C(NC1CCS(=O)(=O)C1)/C(=C\c1ccco1)NC(=O)c1ccccc1 (stereo not drawn)	35.5µM*	0.7%	-6.5%	-1.0%	-13.6%
COc1ccc(-n2ncc3c(N4CCCCC4)ncnc32)cc1	3.3%	15.8µM*	-11.3%	0.0%	-8.1%
CCCSc1ncc(Cl)c(C(=O)Nc2c(C(=O)Nc3ccc(C)cc3)oc3ccccc23)n1	4.3%	.	4.0%	.	.
O=C1/C(=C\c2cccs2)CCC/C1=C/c1cccs1	.	.	2.8%	.	.
N=c1c(S(=O)(=O)c2ccc(Cl)cc2)cc2c(=O)n3ccccc3nc2n1CCc1ccccc1	-0.8%	-2.3%	.	.	.
O=c1cc(CO)oc(C(Nc2ccccn2)c2ccccc2F)c1O (stereo not drawn)	.	.	-10.3%	-28.5%	-6.1%
CCn1cnc2cc(NCc3ccc(OC)cc3)ccc21	7.0%	4.4%	-10.2%	-1.1%	-22.0%
Cc1cccc(NC(=O)c2onc3c2CCCC3)n1	4.1%	12.6µM*	?	18.6%	22.4µM*
CCOC(=O)c1c(C)oc2ncnc(Nc3cc(C)cc(C)c3)c12	1.7%	.	1.4%	.	.
SMILES	Sm TGR block	LmPK inhibitor	Tb PYK inh	AMA1 RON2 block	RE007 growth inh
COc1ccc(-c2nc(CS(=O)CC(=O)N3CCOCC3)c(C)o2)cc1OC (stereo not drawn)	39.8µM*	-10.1%	0.0%	0.0%	-6.5%
O=C(NC1CCC(O)CC1)c1ccc(-c2ccc([N+](=O)[O-])cc2)o1 (stereo not drawn)	1.41µM*	-1.7%	1.4%	2.9%	22.3%
COc1ccc(-c2nc3ccccc3s2)cc1NC(=O)COc1cccc(C)c1	-6.0%	.	1.2%	.	.
COc1ccc(CN2C(=O)C(NC(=O)c3ccccc3C)(C(F)(F)F)N=C2c2ccccc2)cc1 (stereo not drawn)	-2.8%	.	1.0%	.	.
O=C(CCl)N1N=C(c2ccco2)CC1c1cccs1 (stereo not drawn)	3.16µM*	9.3%	-23.3%	35.7%	-12.9%
CCC1CCCCN1CCCNC(=O)c1ccc2c(c1)N(Cc1ccccc1F)C(=O)c1ccccc1S2(=O)=O (stereo not drawn)	10.3%	.	2.4%	.	.
CCc1ccc(C2c3c(-c4ccccc4)n[nH]c3C(=O)N2c2ccc(C(=O)O)cc2)cc1 (stereo not drawn)	-0.6%	.	-0.1%	.	.
COc1cccc(NC(=O)Cn2c(=O)n(CCCC(=O)NCc3ccc4c(c3)OCO4)c(=O)c3ccccc32)c1	2.6%	.	-2.6%	.	.
OCC(O)COc1ccc(Cl)cc1 (stereo not drawn)	.	.	0.0%	.	.
CCN1CCC(N(Cc2cccc(OC)c2)C(=O)Nc2cccc(C(F)(F)F)c2)CC1	1.1%	.	2.2%	.	.
CCc1ccc(CNc2ccc3c(c2)ncn3CC)cc1	4.47µM*	-6.6%	-7.7%	?	-27.6%
COc1cc(NC(=O)c2ccccc2-n2cnnn2)cc(OC)c1	-2.1%	.	0.6%	-14.2%	-24.6%
O=C(c1ccco1)N1CCN(C2CC(=O)N(c3ccccc3)C2=O)CC1 (stereo not drawn)	50.1µM*	6.3%	-16.0%	5.2%	-26.8%
O=S(=O)(Nc1ccc(O)c2ccccc12)c1ccc(Br)cc1	20µM*	?	.	.	.
CC(C)CC(OC(=O)c1cccs1)C(=O)NCc1ccco1 (stereo not drawn)	39.8µM*	9.7%	0.1%	-5.4%	3.9%
N#CC(=C1CCCC1)c1nc(-c2ccccc2O)cs1	25.1µM*	-17.3%	-27.7%	5.0%	-3.2%
O=S(=O)(c1ccccc1)c1nc(-c2ccco2)oc1NCCCN1CCOCC1	28.2µM*	1.3%	-4.9%	3.4%	13.2%
COc1ccc(N2C(=O)CC(Sc3n[nH]c(-c4cccc(C)c4)n3)C2=O)cc1 (stereo not drawn)	0.316µM*	4.8%	-14.4%	56.6%	20µM*
Cc1csc2nc(-c3cccc(NC(=O)C(C)C)c3)cn12	2.2%	.	0.2%	.	.
O=C1CC(N2CCN(c3cccc(C(F)(F)F)c3)CC2)C(=O)N1c1ccccc1 (stereo not drawn)	-29.9%	-7.1%	4.1%	0.0%	?
CN(C)c1ccc(/C=C(\C#N)c2nc(-c3ccc(Cl)c(Cl)c3)cs2)cc1	1.9%	.	2.4%	.	.
CC(C)c1ccc(CN(C(=O)c2ccco2)C2CCS(=O)(=O)C2)cc1 (stereo not drawn)	5.5%	1.5%	-1.8%	7.3%	8.0%
COc1ccc2c(Sc3ccccc3)c(C(=O)NCCN(C)C)[nH]c2c1	39.8µM*	.	0.8%	.	.
